# Experimental data as given in PubChem BioAssay (NCATS).
# Records with an inconclusive call do not appear. Activity calls are given as the source filed them. Calls come from the whole dose curve; as a rule, active = well fitted curve in the direction sought with a large enough effect; inconclusive = small, poorly fitted or top-dose-only effect, or another doubt; inactive = no such curve, though single readings can be large; an effect the other way counts as inactive or inconclusive.
# Experiments:
# [1] = qHTS to identify inhibitors of the type 1 interferon - major histocompatibility complex class I in skeletal muscle: primary screen against the NCATS Mechanism Interrogation Plate v5.0 (MIPE) Libary (AID 1347411); note: nearly all actives have a fitted effect of over 65% in size; note: potency is the fitted concentration of half-maximal effect
# Method in brief: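 Immortalized human C25cl48 myoblasts with HiBit knocked into endogenous HLA-B*08:01 were stimulated with 4.0 ng/ml IFN-beta and exposed to compounds (11-point 1:3 titration, top 46 uM final) for 24 hrs at 37 C; HiBiT lytic luminescence measured.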
# [2] = qHTS to identify inhibitors of the type 1 interferon - major histocompatibility complex class I in skeletal muscle: primary screen against the NCATS Pharmaceutical Collection (AID 1347407);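 note: luminescence of HiBiT knocked into endogenous HLA-B as interferon-induced MHC class I level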
# Method in brief: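 A qHTS format is used: 8-point, 1:5 compound series with 46 uM top final concentration, applied alongside 4 ng/ml IFN-beta to HLA-B*08:01-HiBiT knock-in myoblasts. Luminescence is measured after 24 h treatment.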
# [3] = biological target: Protein phosphatase 1D (Homo sapiens) (UniProt O15297); assay: RapidFire Mass Spectrometry qHTS Assay for Modulators of WT P53-Induced Phosphatase 1 (WIP1) (AID 1347424);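 note: amount of dephosphorylated VEPPL-S-QETFS peptide product formed by WIP1; potency is the fitted concentration of half-maximal effect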
# Protein phosphatase 1D (Homo sapiens), sequence (O15297 whole entry, looked up): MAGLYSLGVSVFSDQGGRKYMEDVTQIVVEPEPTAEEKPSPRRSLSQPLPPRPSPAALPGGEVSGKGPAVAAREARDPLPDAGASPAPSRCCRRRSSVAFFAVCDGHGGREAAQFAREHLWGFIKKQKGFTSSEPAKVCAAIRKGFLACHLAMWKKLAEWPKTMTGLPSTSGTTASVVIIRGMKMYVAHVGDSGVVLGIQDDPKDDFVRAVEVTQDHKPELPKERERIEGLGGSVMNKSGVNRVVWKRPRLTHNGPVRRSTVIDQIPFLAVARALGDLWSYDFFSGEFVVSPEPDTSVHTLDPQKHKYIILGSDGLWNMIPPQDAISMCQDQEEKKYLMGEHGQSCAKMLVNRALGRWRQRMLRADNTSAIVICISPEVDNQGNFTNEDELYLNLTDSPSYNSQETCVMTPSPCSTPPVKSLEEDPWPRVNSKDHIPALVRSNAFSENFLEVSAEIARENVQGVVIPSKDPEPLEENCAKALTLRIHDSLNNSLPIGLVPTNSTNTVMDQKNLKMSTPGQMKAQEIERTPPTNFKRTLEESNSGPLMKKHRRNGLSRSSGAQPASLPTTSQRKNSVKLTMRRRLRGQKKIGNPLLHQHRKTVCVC
# Method in brief: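 10 nM WIP1 preincubated with compounds 1 hr at room temperature in pH 7.5 Tris buffer with 30 mM MgCl2, 1 mM TCEP; 2 uM VEPPL-pS-QETFS phosphopeptide for 5 min, formic acid quench; dephosphorylated product quantified by RapidFire MS against labelled standard.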
# [4] = Primary qHTS for inhibitors of La Crosse Virus (LACV) - induced cell death in SH-SY5Y cells (AID 1508616);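 note: top concentration of the series differs between compounds; higher means more rescue of cells from virus-induced death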
# Method in brief: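 Luminescent ATP readout (ATPLite 1step, 5 min room temperature) measured rescue from LACV-induced death after 6 days of infection at 0.01 MOI; normalized to infected DMSO wells and uninfected DMSO wells.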
# [5] = DH5-alpha competent E. coli microbial cell viability qHTS against the NCATS CANVASS Library (AID 1347377)
# Method in brief: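 DH5-alpha E. coli suspension (0.9 OD culture diluted to 0.2 OD) exposed to compounds in an 11-point series, overnight at 37C, 5% CO2. Viability read as ATP by BacTiter-Glo luminescence after 20 min at room temperature.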
# [6] = qHTS for H2AX Agonists against the NCATS CANVASS Library (AID 1347378); settings: CHO-K1 H2AX phosphorylation, HTRF TR-FRET, 3 h;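 note: phospho-H2AX S139 level in CHO-K1 lysates by TR-FRET emission ratio; potency is the fitted concentration of half-maximal effect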
# Method in brief: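 Signal is the 665/620 nm emission ratio from europium cryptate and d2 antibody pair, rising with S139-phosphorylated H2AX. CHO-K1 cells saw test agents for 3 hr at 37C; detection ran 24 hr at room temperature.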
# [7] = qHTS for Inflammasome Signaling Inhibitors: IL-1-beta AlphaLISA screen against the NCATS CANVASS Library (AID 1347379); settings: THP-1 LPS/ATP, IL-1B AlphaLISA secretion, 16 h;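 note: human THP-1 cells primed with LPS then triggered with ATP; secreted IL-1B measured as AlphaLISA emission at 615 nm; potency is the fitted concentration of half-maximal effect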
# Method in brief: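 Human THP-1 cells were pretreated 1 hr at 37 °C with compounds (up to 57.5 uM final), then stimulated with LPS (250 ng/mL final) and ATP (1.25 mM final). Secreted IL-1B was read by AlphaLISA after 16 hr.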
# [8] = Inflammasome Signaling qHTS Counterscreen: IL-1-beta AlphaLISA counterscreen against the NCATS CANVASS Library (AID 1347381);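 note: cell-free check with purified IL-1β in medium and no THP-1 cells; series mostly up to about 57 µM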
# Method in brief: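 To flag interference with the AlphaLISA read-out, a known amount of purified IL-1-beta (4 pg) replaced cell supernatant. Detection used anti-IL-1-beta acceptor beads, biotinylated antibody and streptavidin donor beads at room temperature.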
# [9] = qHTS assay for small molecule disruptors of mitochondrial membrane potential screened against the NCATS CANVASS Library (AID 1347389); settings: HepG2 mitochondrial membrane potential, m-MPI red/green ratio, 1.5 h; note: potency is the fitted concentration of half-maximal effect; nearly all actives have a fitted effect of over 60% in size
# Method in brief: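 HepG2 cells (2,000/well) were plated overnight at 37C, exposed to compound for 1 hr at 37C/5% CO2, then loaded with Mito-MPS dye for 30 min. Depolarization was read as a drop in red (590 nm) to green (535 nm) fluorescence ratio.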
# [10] = Secretion counterscreen for inhibitors of the SERCaMP assay screened against the NCATS CANVASS Library (AID 1347390); settings: SH-SY5Y constitutive GLuc secretion, luminescence, 20 h;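 note: light from luciferase secreted into medium read as a measure of general secretion; potency is the fitted concentration of half-maximal effect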
# Method in brief: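 Natural products are titrated in an 11-point series up to 77 uM onto SH-SY5Y-GLuc STOP cells for 20 h. Secreted reporter activity is measured as coelenterazine-driven luminescence, with Brefeldin A on each plate.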
# [11] = qHTS for activators of Nrf2/ARE signaling pathway screened against the NCATS CANVASS Library (AID 1347391); settings: ARE-bla HepG2, beta-lactamase reporter, 16 h; note: potency is the fitted concentration of half-maximal effect; nearly all actives have a fitted effect of over 60% in size
# Method in brief: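 ARE-bla HepG2 beta-lactamase reporter cells, 2000 cells/well, were preincubated 5 h, then exposed to compounds (11-point series) for 16 h at 37C. CCF4 fluorescence (ex 405, em 460/530 nm) after 2 h at room temperature.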
# [12] = qHTS for inhibitors of ER calcium dysfunction: SERCaMP assay screened against the NCATS CANVASS Library (AID 1347393); settings: SH-SY5Y GLuc-SERCaMP secretion, thapsigargin, luminescence; note: potency is the fitted concentration of half-maximal effect; nearly all actives have a fitted effect of over 40% in size
# Method in brief: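 SH-SY5Y GLuc-SERCaMP, 1000 cells/well, 4 h attach; cpd 16 h, 37C/5% CO2; thapsigargin (added as 6x 600 nM) 4 h; coelenterazine; luminescence. Reduced reporter release = ER Ca stabilization.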
# [13] = Vero-766 cells viability qHTS against the NCATS CANVASS Library: Counterscreen for Zika virus inhibition assay (AID 1347394); settings: Vero 766 viability, CellTiter-Glo luminescence, 72 h; note: potency is the fitted concentration of half-maximal effect; nearly all actives have a fitted effect of over 60% in size
# Method in brief: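 Counterscreen for toxicity: Vero 766 cells exposed 72 h to an 11-point compound series, viability by CellTiter-Glo.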
# [14] = qHTS for inhibitors of Wild type Zika virus screened against the NCATS CANVASS Library (AID 1347396);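 note: ATP luminescence of surviving cells so rescue from viral cell killing; series mostly up to about 46 µM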
# Method in brief: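 Luminescent CellTiter Glo read-out of virus-induced cytotoxicity, 72 h post-infection, in Vero 766 cells. Compounds were tested at 11 concentrations; uninfected, vehicle-treated wells defined 100% inhibition.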
# [15] = Viability qHTS for inhibitors of the SERCaMP assay screened against the NCATS CANVASS Library (AID 1347400); settings: SH-SY5Y SERCaMP cells viability, CellTiter-Glo, 48 h; note: potency is the fitted concentration of half-maximal effect; nearly all actives have a fitted effect of over 70% in size
# Method in brief: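 SH-SY5Y-GLuc SERCaMP MJH297-derived cells (1000 cells/well) were pre-incubated 4 h at 37C, then exposed to compounds for 48 h. Viability was read as CellTiter-Glo luminescence; bortezomib served as positive control.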
# [16] = Redox Reaction Profiling qHTS: Assay Interference Panel against the NCATS CANVASS Library (AID 1347401)
# Method in brief: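 Compounds in 11-point series incubated with 5 uM resazurin and 200 uM DTT in 50 mM HEPES pH 7.3, 50 mM NaCl. Resorufin fluorescence (Ex 525/Em 598) read before and after 15 min in the dark.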
smiles,measurement,setting,value
CCN1CCN(Cc2ccc(NC(=O)c3ccc(C)c(/C=C/c4cnc5[nH]ccc5c4OC)c3)cc2C(F)(F)F)CC1,Potency,[1],6.58 µM (active)
Cc1[nH]nc(C(F)(F)F)c1Cc1sc2c(c1C(=O)N1C[C@](C)(O)CO1)c(=O)n(C)c(=O)n2C(C)C,Potency,[1],inactive
CCOc1cc(C(=O)N2CCC(N3CCN(C)CC3)CC2)ccc1Nc1ncc2c(n1)N(C1CCCC1)c1ccccc1C(=O)N2C,Potency,[1],23.4 µM (active)
CS(=O)(=O)c1ccc(-c2nnc(/C=C/c3nnc(-c4ccc(C#N)cc4)o3)n2-c2ccccc2Cl)nc1,Potency,[1],inactive
Cc1cc(O)c(-c2ccc([C@@H](C)CN(C)C)cc2)c2c1[nH]c(=O)c1sccc12,Potency,[1],0.104 µM (active)
Cc1ccc(N)cc1O,outcome,[2],inactive
same,Potency,[3],44.7 µM (active)
same,outcome,[4],inactive
C=C1C(=O)O[C@H]2[C@H]1CC/C(C)=C/CC[C@@]1(C)O[C@@H]21,outcome,[5],inactive
same,Potency,[6],4.86 µM (active)
same,Potency,[7],5.44 µM (active)
same,outcome,[8],inactive
same,Potency,[9],20.9 µM (active)
same,Potency,[10],15.3 µM (active)
same,Potency,[11],2.09 µM (active)
same,Potency,[12],1.72 µM (active)
same,Potency,[13],29.5 µM (active)
same,outcome,[14],inactive
same,Potency,[15],13.5 µM (active)
same,outcome,[16],inactive
Cc1ccc(NC(=O)Nc2cc(C(F)(F)F)ccc2F)cc1Nc1ccc2c(c1)NC(=O)/C2=C\c1ccc[nH]1,Potency,[1],23.4 µM (active)
Cc1ccc([N+](=O)[O-])cc1S(=O)(=O)N(C)/N=C/c1cnc2ccc(Br)cn12,Potency,[1],0.104 µM (active)
C[C@H](Nc1ncnc2nc[nH]c12)c1cc2ccc(F)cc2nc1-c1ccccn1,Potency,[1],inactive
CCCCNc1ncc2c(-c3ccc(CN4CCN(C)CC4)cc3)cn(C3CCC(O)CC3)c2n1 (stereo unspecified),Potency,[1],9.3 µM (active)
CN[C@@H]1[C@H](O[C@H]2[C@H](O[C@@H]3[C@@H](O)[C@H](O)[C@@H](N=C(N)N)[C@H](O)[C@H]3N=C(N)N)O[C@@H](C)[C@]2(O)C=O)O[C@@H](CO)[C@H](O)[C@H]1O,Potency,[1],inactive
CO[C@H]1C[C@@H]2CC[C@@H](C)[C@@](O)(O2)C(=O)C(=O)N2CCCC[C@H]2C(=O)O[C@H]([C@H](C)C[C@@H]2CC[C@@H](OP(C)(C)=O)[C@H](OC)C2)CC(=O)[C@H](C)/C=C(\C)[C@@H](O)[C@@H](OC)C(=O)[C@H](C)C[C@H](C)/C=C/C=C/C=C/1C,Potency,[1],18.6 µM (active)
